Hits are enriched below; roughly 12% of the tested compounds scored in any of these assays.
BAZ2B inh – blocks human BAZ2B | AlphaScreen BAZ2B-H3K14Ac peptide displacement | Potency, µM (top dose mostly 114 µM), for the others: at the highest dose activity change, negative = inhibition, hits mostly inhibitors | 360,000 tested, 4.4% active | AID 504333; note: % is set by controls: 0 for no effect and ±100 for the full control effect; nearly all actives have a fitted effect of over 60% in size
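BAZ2B 50 nM plus b-H3(5-23)K14Ac 50 nM, PBS pH 7.4/0.01% Tween-20, 30 min RT; compound added (max 110 uM), 30 min RT; streptavidin donor/Ni-chelate acceptor beads 10 ug/mL final, 20 min dark; AlphaScreen read.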
TDP1 inh – blocks human tyrosyl-DNA phosphodiesterase 1; Q9NUW8; recombinant TDP1, AlphaScreen DNA substrate cleavage; Potency, µM (doses to about 130 µM), without a hit: at the highest dose activity change, negative = inhibition, usual class: inhibitors; 350,000 tested, 0.28% active; AID 485290; note: % is set by controls: 0 for no effect and ±100 for the full control effect; nearly all actives have a fitted effect of over 40% in size
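AlphaScreen read-out: signal falls as enzyme removes the 3' tyrosine-FITC from a 5'-biotinylated DNA oligo (15 nM, 5 min, RT). Enzyme was E. coli-made recombinant Tdp1 at 1 nM, exposed to compound for 15 min beforehand; beads 10 ug/ml, 10 min.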
G9a block – inhibitors of human histone lysine methyltransferase G9a; Q96KQ7; G9a H3K9 monomethylation, AlphaScreen, 2 h; Potency, µM (highest dose often 102 µM), for the others: at the highest dose activity, negative = inhibition, most hits filed as inhibitors; 350,000 tested, 8.8% active; AID 504332; note: % is set by controls: 0 for no effect and ±100 for the full control effect; nearly all actives have a fitted effect of over 75% in size
Target sequence (Q96KQ7 913-1193 limits assumed): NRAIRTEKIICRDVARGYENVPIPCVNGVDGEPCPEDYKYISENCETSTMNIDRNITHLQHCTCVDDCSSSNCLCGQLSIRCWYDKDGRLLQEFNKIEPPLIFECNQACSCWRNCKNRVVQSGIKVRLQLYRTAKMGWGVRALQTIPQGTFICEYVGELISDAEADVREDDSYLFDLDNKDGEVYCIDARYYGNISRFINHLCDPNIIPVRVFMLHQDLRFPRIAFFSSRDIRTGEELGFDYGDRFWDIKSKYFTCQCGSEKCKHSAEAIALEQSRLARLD
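Quantitative HTS format: methyltransferase activity on a biotin-tagged H3K9 peptide is measured by AlphaScreen, using a rabbit anti-monomethyl-H3K9 antibody with streptavidin donor and anti-IgG acceptor beads. Final levels are 20 nM enzyme, 500 nM peptide, 20 uM SAM; 2 h RT.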
Sfp inh – blocks B. subtilis Sfp PPTase activity | Q9F4F7 | Biochemical Sfp PPTase activity, qHTS | Potency, µM, without a hit: largest response in the series, negative = inhibition, hits mostly inhibitors | 310,000 tested, 3.5% active | AID 1490;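 note: the enzyme is Sfp with the accession as filed and its product quenches rhodamine fluorescence; 0% = enzyme reaction without inhibitor and -100% = no enzyme wells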
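Sfp 15 nM + cpd, 15 min RT; start w/ rhodamine-CoA 5 uM, BHQ-2-YbbR 12.5 uM (final); 50 mM Hepes pH 7.6, 10 mM MgCl2, 0.01% NP-40, 0.01% BSA; read 525/598 nm at 0 and 30 min.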
HP1b binding inh – inhibitors of HP1-beta chromodomain binding to methylated histone tails. AlphaScreen HP1-beta / biotin-H3K9me3 peptide binding. Potency, µM (titrated, usually from 114 µM), for inactives: top-dose activity change, negative = inhibition, usual class: inhibitors. 390,000 tested, 0.56% active. AID 540317; note: nearly all actives have a fitted effect of over 70% in size
Target sequence (P83916 whole entry, looked up): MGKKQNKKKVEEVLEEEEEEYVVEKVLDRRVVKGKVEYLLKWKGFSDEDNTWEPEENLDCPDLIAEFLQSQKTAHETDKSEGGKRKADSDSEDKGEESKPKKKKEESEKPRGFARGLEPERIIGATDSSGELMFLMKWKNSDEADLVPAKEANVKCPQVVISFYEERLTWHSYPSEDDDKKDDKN
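HP1-beta protein (50 nM final) preincubated 30 min at room temperature with biotinylated H3(1-18)K9me3 peptide (50 nM) in PBS pH 7.4, 0.01% Tween-20, then compound added for 30 min. AlphaScreen streptavidin donor/nickel chelate acceptor beads (10 ug/mL final), 30 min dark, luminescence read.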
JMJD2A Tudor – JMJD2A Tudor domain (human) inhibition. Potency, µM (series often up to 114 µM), without a hit: at the highest dose activity change, negative = inhibition, usual class: inhibitors. 390,000 tested, 4.4% active. O75164. AID 504339. AlphaScreen JMJD2A-Tudor / H3K4me3 peptide binding; note: % is set by controls: 0 for no effect and ±100 for the full control effect; nearly all actives have a fitted effect of over 50% in size
* hit, by the source's call; ! = not confirmed by another sample; [ ] = dose if it differs, or a comment. Calls come from the whole dose curve; as a rule, active = well fitted curve in the direction sought with a large enough effect; inconclusive = small, poorly fitted or top-dose-only effect, or another doubt; inactive = no such curve, though single readings can be large; an effect the other way counts as inactive or inconclusive. Potency is the fitted concentration of half-maximal effect.

CC12CN3CC(C)(CN(C1)P3(=O)Oc1ccccc1)C2=O (stereo unspecified) was read as BAZ2B inh -5.6%, TDP1 inh 7.4%, G9a block 39.8µM*, Sfp inh -0.7%, HP1b binding inh 2.2% and JMJD2A Tudor -33.1%.
`C=CCn1c(O)c(/C(C)=N/NC(=S)Nc2ccccc2)c(=O)[nH]c1=O` gave BAZ2B inh -2.6%, G9a block -124.3%[59 µM], Sfp inh 35.5µM*, HP1b binding inh 6.4% and JMJD2A Tudor inconclusive.
`Cc1ccc(N2C(=O)NC(=O)/C(=C\c3cn(CC(=O)O)c4ccccc34)C2=O)cc1` gave BAZ2B inh inconclusive, G9a block 25.1µM*, Sfp inh -24.8%, HP1b binding inh 27.9% and JMJD2A Tudor -9.2%.
O=C(O)Cn1cc(/C=C2\C(=O)NC(=O)N(c3ccc(Br)cc3)C2=O)c2ccccc21 was read as BAZ2B inh -4.0%, G9a block 56.2µM*, Sfp inh 28.2µM*, HP1b binding inh 9.0%[57 µM] and JMJD2A Tudor -9.2%.
Screening CCN(CC)c1ccc(/C=C2\C(=O)NC(=O)N(Cc3ccco3)C2=O)cc1 returned BAZ2B inh 50.1µM*, TDP1 inh -14.0%, G9a block inconclusive, Sfp inh inconclusive, HP1b binding inh -12.3% and JMJD2A Tudor inconclusive.
`CCCCOC(=O)c1ccccc1C(=O)OCc1ccccc1` gave BAZ2B inh 181.3%, TDP1 inh 39.8µM*!, G9a block -1.2%[0.501 µM], HP1b binding inh 236.8% and JMJD2A Tudor 193.8%.
COC(=O)C1(C)C=C2C(=C(C)C(=O)C2C)CN1 (stereo unspecified) was read as TDP1 inh inconclusive and Sfp inh 7.2%.
S=c1[nH]nc(-c2ccco2)n1Cc1ccccc1 was read as BAZ2B inh -24.9%, TDP1 inh -3.3%, G9a block inconclusive, Sfp inh 22.9%, HP1b binding inh -6.3% and JMJD2A Tudor 7.08µM*.
CC(C)c1ccc(CNC(=O)c2ccc(N3CCCC3)c(NC(=O)NCc3ccccc3)c2)cc1 was read as BAZ2B inh inconclusive, TDP1 inh 1.2%, G9a block -2.2%[59 µM], HP1b binding inh 12.2% and JMJD2A Tudor -23.2%.
`CN1CCC(c2c[nH]c3ccc(O)cc23)CC1` gave TDP1 inh 9.0%[56.1 µM], G9a block 12.6µM*!, Sfp inh 20.6%, HP1b binding inh 38.4% and JMJD2A Tudor -15.9%.
Cc1ccc(N2C(=O)NC(=O)C(CCc3ccccn3)(Cc3cccc(Cl)c3Cl)C2=O)cc1 (stereo unspecified) was read as BAZ2B inh 1.6%, TDP1 inh 2.7%, G9a block -13.2%, Sfp inh 8.0%, HP1b binding inh 4.2% and JMJD2A Tudor -8.8%.
For O=S1(=O)CCN(CCc2c[nH]c3ccccc23)CC1 the results were BAZ2B inh -7.7%, TDP1 inh -1.8%, G9a block 0.2%, Sfp inh 23.9%, HP1b binding inh 37.2% and JMJD2A Tudor -12.8%.
Screening CC(=O)OCC1=C(C(=O)O)N2C(=O)[C@@H](N)[C@@H]2SC1 returned TDP1 inh inconclusive, G9a block 0.4%[5.15 µM] and Sfp inh 22.4µM*.
Screening c1ccoc1 returned TDP1 inh 15.5%.
Screening C=CCn1c(O)c(C(CC)=NCc2cccnc2)c(=O)[nH]c1=O returned BAZ2B inh -2.7%, TDP1 inh 1.1%, G9a block -29.6%, Sfp inh 3.0%, HP1b binding inh 37.9% and JMJD2A Tudor 44.4%.
Screening O=C(Cn1cc(C(=O)c2ccccc2)c2ccccc21)Nc1ccc(Br)cc1 returned BAZ2B inh 3.4%, TDP1 inh 0.0%, G9a block 12.7%[59 µM], HP1b binding inh 21.3% and JMJD2A Tudor 4.5%.
Screening Nc1nccc(-c2c(-c3ccc(F)cc3)ncn2C2CCNCC2)n1 returned TDP1 inh 4.9% and Sfp inh -3.0%.
Screening COc1ccccc1N1CCN(Cc2ccc(SC)cc2)CC1 returned BAZ2B inh 50.1µM*, G9a block 10µM*, Sfp inh inconclusive, HP1b binding inh inconclusive and JMJD2A Tudor 28.2µM*.
For O=[N+]([O-])c1ccc(N2CCCC(C(F)(F)F)C2)c2ccncc12 (stereo unspecified) the results were BAZ2B inh inconclusive, TDP1 inh 14.1%, G9a block 50.1µM*, Sfp inh -7.1%, HP1b binding inh inconclusive and JMJD2A Tudor inconclusive.
Screening C/C=C1/C[N@@+]2(C)CC[C@]34C(=C(C=O)[C@H]1C[C@H]32)Nc1ccccc14 returned TDP1 inh -2.4%, G9a block inconclusive and Sfp inh inconclusive.
Clc1ccccc1N1CCN(Cc2ccc3c(c2)OCO3)CC1 was read as BAZ2B inh 79.4µM*, G9a block -30.8%[12.7 µM], Sfp inh -25.9%, HP1b binding inh inconclusive and JMJD2A Tudor 28.2µM*.
`CCOC(=O)C1CCN(/C=C2/C(=O)NC(=S)N(c3cccc(OC)c3)C2=O)CC1` gave BAZ2B inh -3.4%, TDP1 inh 1.2%, G9a block 22.4µM*, Sfp inh 0.5%, HP1b binding inh 35.5% and JMJD2A Tudor -9.0%.
`NC1CCCC[C@H]1N` (stereo partly specified) gave TDP1 inh 7.5% and Sfp inh 5.6%.
O=c1[nH]c(=S)n(C2CC2)c(O)c1/C=N/Nc1ccccc1 was read as BAZ2B inh -34.5%, TDP1 inh 5.7%, G9a block 1.41µM*, Sfp inh 50.1µM*, HP1b binding inh -1.4% and JMJD2A Tudor inconclusive.
For CCCCNC(=O)C1CCCN(Cc2nc(-c3ccc(Cl)cc3)oc2C)C1 (stereo unspecified) the results were BAZ2B inh inconclusive, TDP1 inh 5.8%, G9a block -24.3%[59 µM], HP1b binding inh 33.6% and JMJD2A Tudor -8.8%.
Screening Cc1ccc(Cn2c(SCc3ccc(C(=O)NC4CCCC4)cc3)nc3ccncc32)cc1 returned BAZ2B inh -1.6%, TDP1 inh 7.6%, G9a block inconclusive, HP1b binding inh 52.8% and JMJD2A Tudor -10.1%.
